What is called AC50 is the concentration giving half of the maximal activity seen.

Outcome and AC50 data for 4 compounds are collected here from PubChem BioAssay (EPA / NIEHS).

Assay [1] in a line: ATG_GLI_CIS: Attagene CIS-FACTORIAL HepG2 Assay for human Zinc Finger Protein GLI1 (AID 2282945). The conditions noted are these: HepG2, Attagene cis-factorial reporter mRNA, GLI element; actives raise or lower the signal. In a few lines:
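Bidirectional curve fits relative to DMSO, using reporter mRNA levels from RT-PCR plus capillary electrophoresis. Cells were HepG2 transiently carrying cis-regulated reporter constructs, harvested 24 h after dosing.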

Assay [2] concerns the target Bile acid receptor (Homo sapiens) (UniProt Q96RI1). Briefly: ATG_IR1_CIS: Attagene CIS-FACTORIAL HepG2 Assay for human Nuclear Receptor Subfamily 1 Group H Member 4 (NR1H4), IR1 submotif (AID 2282946). The conditions noted are these: IR1 reporter transcription, actives raise or lower the signal. In a few lines: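 Cells (human HepG2) carry transiently transfected cis-promoter reporter transcription units. Compounds are incubated 24 h, total RNA is reverse-transcribed and amplified, and labelled fragments are resolved by capillary electrophoresis. Curves use DMSO as baseline.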

Assay [3] can be described thus: ATG_GRE_CIS: Attagene CIS-FACTORIAL HepG2 Assay for human Glucocorticoid Response Elements (GRE) (AID 2282947). The conditions noted are these: HepG2 GRE cis-reporter, Attagene multiplex mRNA; actives raise or lower the signal. In short, it runs like this: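 Assay uses human hepatoma HepG2 cells transfected with cis-promoter reporter units, exposed 24 h. mRNA from reporters detected by RT-PCR plus capillary electrophoresis; DMSO serves as negative control and baseline.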

The nature of assay [4]: ATG_ISRE_CIS: Attagene CIS-FACTORIAL HepG2 Assay for human Interferon Regulatory Factor 1 (IRF1) binding to an Interferon-Stimulated Response Element (ISRE) (AID 2282948). The conditions noted are these: HepG2 ISRE cis-reporter (Attagene), mRNA transcription readout; actives raise or lower the signal. In short, it runs like this: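 Transfected HepG2 (multiple reporter transcription units, cis elements) dosed 24 h. RNA → oligo(dT) RT → PCR → 6-FAM primer extension → HpaI → CE. DMSO = negative control/baseline.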

A short description of assay [5]: ATG_M_32_CIS: Attagene CIS-FACTORIAL HepG2 Assay for M32 Transcription Factor (Internal Marker) (AID 2282949).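 Further: background control marker of the multiplexed CIS panel rather than a real target.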 The conditions noted are these: HepG2 Attagene cis-factorial M32 reporter, mRNA; actives raise or lower the signal. In a few lines:
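Internal background marker read-out: RT-PCR/capillary electrophoresis fluorescence of reporter transcripts from transiently transfected HepG2 cells after 24 h chemical exposure. Activity fitted bidirectionally relative to DMSO negative control.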

Assay [6] can be described thus: ATG_M_06_CIS: Attagene CIS-FACTORIAL HepG2 Assay for M06 Transcription Factor (Internal Marker) (AID 2282950). The settings on record: HepG2 Attagene CIS-FACTORIAL M06 internal marker reporter; actives raise or lower the signal. In a few lines: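 Measured 24 h post-dosing in transiently transfected HepG2 cells, this internal-marker endpoint reports reporter mRNA via RT-PCR with fluorescent primer extension and capillary electrophoresis. DMSO served as negative control and baseline for bidirectional fitting.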

The target of assay [7] is Hypoxia-inducible factor 1-alpha (Homo sapiens) (UniProt Q16665). Briefly: ATG_HIF1a_CIS: Attagene CIS-FACTORIAL HepG2 Assay for human Hypoxia Inducible Factor 1 (HIF1A) (AID 2282951). The conditions noted are these: HepG2 Attagene cis-factorial HIF1a reporter transcription; actives raise or lower the signal. In short, it runs like this: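 Transient MRTU transfection of human HepG2 liver cells, 24 h compound treatment, then total RNA isolation, oligo(dT) reverse transcription, PCR amplification, fluorescent labelling and capillary electrophoresis of reporter fragments. Gain or loss relative to DMSO.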

A short description of assay [8]: ATG_MRE_CIS: Attagene CIS-FACTORIAL HepG2 Assay for human Metal Responsive Element (MRE) (AID 2282954). The settings on record: HepG2 MRE cis-reporter transcription, Attagene multiplex; actives raise or lower the signal. In short, it runs like this: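 After a 24 h chemical exposure, transiently transfected HepG2 cells yield RNA whose reporter sequences are amplified, FAM-labelled and sized by capillary electrophoresis. Curves are fitted bidirectionally relative to DMSO.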

Assay [9] can be described thus: ATG_PBREM_CIS: Attagene CIS-FACTORIAL HepG2 Assay for human Phenobarbital-responsive Enhancer Module (PBREM) (AID 2282955). The settings on record: HepG2 PBREM cis-reporter, Attagene multiplexed transcription; actives raise or lower the signal. In a few lines: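 Endogenous transcription factors in human liver HepG2 cells drive a PBREM cis-element reporter, whose transcript level after 24 h treatment is quantified by RT-PCR with capillary electrophoresis; activity fitted in both directions against DMSO.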

Assay [10] deals with Paired box protein Pax-6 (Homo sapiens) (UniProt P26367). In words: ATG_Pax6_CIS: Attagene CIS-FACTORIAL HepG2 Assay for human Paired Box 6 (PAX6) (AID 2282956). The settings on record: HepG2 CIS-FACTORIAL PAX6 reporter transcription, RNA readout; actives raise or lower the signal. In a few lines:
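Transient MRTU transfection of HepG2 → compound exposure 24 h → TriZol RNA, oligo(dT) RT → PCR, 6-FAM primer extension, HpaI cut → capillary electrophoresis; activity fitted both directions against DMSO.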

A short description of assay [11]: ATG_PXRE_CIS: Attagene CIS-FACTORIAL HepG2 Assay for human Pregnane X Receptor Element (PXRE) (AID 2282957). The settings on record: HepG2 Attagene CIS-FACTORIAL PXRE reporter, mRNA; actives raise or lower the signal. In a few lines:
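Cis-element reporter mRNA in human hepatoma HepG2 cells is measured 24 h post-dosing by RT-PCR, primer-extension labeling and capillary electrophoresis; gain or loss of signal is fitted relative to DMSO.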

Assay [12] in a line: ATG_Sox_CIS: Attagene CIS-FACTORIAL HepG2 Assay for human SRY-box transcription factor (SOX) (AID 2282960). The settings on record: HepG2 Attagene cis-factorial SOX reporter, mRNA; actives raise or lower the signal. In short, it runs like this:
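Endogenous factor activity in human liver HepG2 cells carrying transfected cis-regulated reporter units. RNA taken 24 h post-dose, reverse-transcribed, PCR-amplified and sized by capillary electrophoresis. Gain or loss of signal fitted relative to DMSO.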

In assay [13] the target is Transcription factor Sp1 (Homo sapiens) (UniProt P08047). In words: ATG_Sp1_CIS: Attagene CIS-FACTORIAL HepG2 Assay for human Specificity Protein 1 (Sp1) (AID 2282961). The settings on record: HepG2 Sp1 cis-reporter transcription, actives raise or lower the signal. In short, it runs like this: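 Transient MRTU-transfected HepG2, 24 h compound exposure. Total RNA → oligo(dT) RT → PCR of reporter → 6-FAM primer extension → HpaI digest → CE. Endpoint fitted both directions vs DMSO.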

Assay [14] is described as follows: ATG_SREBP_CIS: Attagene CIS-FACTORIAL HepG2 Assay for human Sterol Regulatory Element Binding (SREBP) (AID 2282962). The conditions noted are these: HepG2 Attagene cis-factorial SREBP reporter, mRNA; actives raise or lower the signal. In short, it runs like this: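 Transfected HepG2 (cis-regulated reporter library, endogenous TFs) → compound 24 h → total RNA → oligo(dT) RT → reporter-specific PCR → FAM primer extension, HpaI cut → CE fluorescence. Fit bidirectional vs DMSO.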

Assay [15] has as its target Signal transducer and activator of transcription 3 (Homo sapiens) (UniProt P40763). In words: ATG_STAT3_CIS: Attagene CIS-FACTORIAL HepG2 Assay for human Signal Transducer and Activator of Transcription 3 (STAT3) (AID 2282963). The conditions noted are these: HepG2, Attagene cis-factorial STAT3 reporter transcription; actives raise or lower the signal. In a few lines: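 After a 24 h compound incubation, total RNA from MRTU-transfected HepG2 cells was converted to cDNA and reporter sequences PCR-amplified, labelled and profiled by capillary electrophoresis. Gain and loss of signal were referenced to DMSO.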

Assay [16] in a line: ATG_TA_CIS: Attagene CIS-FACTORIAL HepG2 Assay for human TA Basal Promoter (AID 2282964). The settings on record: HepG2 Attagene CIS-factorial TA basal promoter reporter; actives raise or lower the signal. In a few lines: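 Cis-factorial format in HepG2: reporters report endogenous factors, not chimeric Gal4 fusions. After 24 h treatment, reporter transcripts were measured by RT-PCR-capillary electrophoresis fluorescence, analysed bidirectionally versus DMSO.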

Assay [17] has as its target Heat shock factor protein 1 (Homo sapiens) (UniProt Q00613). Briefly: ATG_HSE_CIS: Attagene CIS-FACTORIAL HepG2 Assay for human Heat Shock Transcription Factor 1 (HSE) (AID 2282953). The conditions noted are these: HepG2 HSE cis-reporter, Attagene RNA transcription; actives raise or lower the signal. In short, it runs like this: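 Reporter mRNA induction in HepG2 is measured 24 h after dosing, using transiently transfected multiplexed cis-regulated reporter units. Signal comes from capillary electrophoresis of labelled RT-PCR products, with DMSO as negative control.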

The nature of assay [18]: ATG_RORE_CIS: Attagene CIS-FACTORIAL HepG2 Assay for human RAR-related Orphan Receptor Element (RORE) (AID 2282959). The settings on record: HepG2 Attagene cis-factorial RORE reporter, mRNA; actives raise or lower the signal. In a few lines:
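Transient MRTU transfection of human HepG2 liver cells (FuGene 6); 24 h compound exposure; TriZol RNA, oligo(dT) RT, PCR, FAM labeling, HpaI cut, CE fragment analysis. DMSO = negative control/baseline.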

The target in assay [19] is Hepatocyte nuclear factor 6 (Homo sapiens) (UniProt Q9UBC0). In words: ATG_HNF6_CIS: Attagene CIS-FACTORIAL HepG2 Assay for human Hepatocyte Nuclear Factor 6 (HNF6) (AID 2282952). The conditions noted are these: HepG2 Attagene cis-factorial HNF6 reporter transcription; actives raise or lower the signal. In a few lines:
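Transiently transfected HepG2 cells expressing cis-regulated reporter transcription units were exposed to chemical for 24 h in a 24-well format. Reporter transcript abundance was determined by fluorescence capillary electrophoresis.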

The nature of assay [20]: ATG_PPRE_CIS: Attagene CIS-FACTORIAL HepG2 Assay for human Peroxisome Proliferator-activated Response Element (PPRE) (AID 2282958). The settings on record: HepG2 PPRE cis-element reporter, Attagene transcription factor profiling; actives raise or lower the signal. In a few lines: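 HepG2, transient MRTU transfection (cis promoter elements, endogenous TFs). 24 h dosing. RNA → oligo(dT) RT → PCR → 6-FAM primer extension → HpaI digest → CE. Bidirectional fit vs DMSO.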

Each structure is given as a SMILES string. Calls of active or inactive are those of the source. How the source made its calls: active means hit-call score of the fitted dose curve at least 0.9, where 1 is the maximum; inactive means score below 0.9.

Transcription factor Sp1 (Homo sapiens), sequence (P08047 whole entry, looked up): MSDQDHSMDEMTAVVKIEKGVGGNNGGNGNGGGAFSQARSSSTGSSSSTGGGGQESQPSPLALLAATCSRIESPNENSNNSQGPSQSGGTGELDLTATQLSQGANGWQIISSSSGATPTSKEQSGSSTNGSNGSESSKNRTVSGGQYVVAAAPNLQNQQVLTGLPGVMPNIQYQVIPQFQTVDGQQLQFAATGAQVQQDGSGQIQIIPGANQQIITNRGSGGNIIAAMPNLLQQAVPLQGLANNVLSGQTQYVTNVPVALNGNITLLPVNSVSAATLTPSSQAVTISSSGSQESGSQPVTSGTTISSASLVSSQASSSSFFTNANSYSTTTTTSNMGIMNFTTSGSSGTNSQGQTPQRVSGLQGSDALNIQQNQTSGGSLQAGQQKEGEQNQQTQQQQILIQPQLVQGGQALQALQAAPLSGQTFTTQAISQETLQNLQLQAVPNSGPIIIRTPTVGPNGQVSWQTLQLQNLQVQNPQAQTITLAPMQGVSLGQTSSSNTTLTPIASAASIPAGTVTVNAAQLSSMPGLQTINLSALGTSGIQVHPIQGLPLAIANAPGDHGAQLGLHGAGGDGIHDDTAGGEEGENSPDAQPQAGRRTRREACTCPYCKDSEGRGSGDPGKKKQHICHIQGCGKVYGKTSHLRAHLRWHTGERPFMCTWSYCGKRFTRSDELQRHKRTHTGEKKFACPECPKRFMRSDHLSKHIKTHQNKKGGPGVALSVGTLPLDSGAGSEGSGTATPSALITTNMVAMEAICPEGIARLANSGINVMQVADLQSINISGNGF
Signal transducer and activator of transcription 3 (Homo sapiens), sequence (P40763 whole entry, looked up): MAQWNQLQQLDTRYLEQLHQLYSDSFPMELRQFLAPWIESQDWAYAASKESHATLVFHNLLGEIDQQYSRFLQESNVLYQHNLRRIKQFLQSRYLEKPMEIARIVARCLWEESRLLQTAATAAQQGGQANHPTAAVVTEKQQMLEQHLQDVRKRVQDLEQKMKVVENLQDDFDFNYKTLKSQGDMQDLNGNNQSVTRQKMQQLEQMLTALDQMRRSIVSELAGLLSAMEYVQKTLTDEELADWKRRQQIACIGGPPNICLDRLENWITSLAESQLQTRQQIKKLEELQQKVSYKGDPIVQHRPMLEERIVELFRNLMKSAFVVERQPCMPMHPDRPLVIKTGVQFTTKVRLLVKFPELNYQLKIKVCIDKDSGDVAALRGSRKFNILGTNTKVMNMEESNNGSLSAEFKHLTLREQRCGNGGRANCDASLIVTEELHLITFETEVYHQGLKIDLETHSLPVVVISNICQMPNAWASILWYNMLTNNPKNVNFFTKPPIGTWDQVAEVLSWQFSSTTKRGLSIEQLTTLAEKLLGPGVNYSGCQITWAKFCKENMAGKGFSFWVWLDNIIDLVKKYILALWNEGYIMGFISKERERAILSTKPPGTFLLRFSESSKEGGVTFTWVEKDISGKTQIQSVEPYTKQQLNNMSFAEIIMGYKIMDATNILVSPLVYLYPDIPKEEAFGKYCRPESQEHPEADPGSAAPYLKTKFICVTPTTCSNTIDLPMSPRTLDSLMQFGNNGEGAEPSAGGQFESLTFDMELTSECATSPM
Hypoxia-inducible factor 1-alpha (Homo sapiens), sequence (Q16665 whole entry, looked up, the tested form may be a part): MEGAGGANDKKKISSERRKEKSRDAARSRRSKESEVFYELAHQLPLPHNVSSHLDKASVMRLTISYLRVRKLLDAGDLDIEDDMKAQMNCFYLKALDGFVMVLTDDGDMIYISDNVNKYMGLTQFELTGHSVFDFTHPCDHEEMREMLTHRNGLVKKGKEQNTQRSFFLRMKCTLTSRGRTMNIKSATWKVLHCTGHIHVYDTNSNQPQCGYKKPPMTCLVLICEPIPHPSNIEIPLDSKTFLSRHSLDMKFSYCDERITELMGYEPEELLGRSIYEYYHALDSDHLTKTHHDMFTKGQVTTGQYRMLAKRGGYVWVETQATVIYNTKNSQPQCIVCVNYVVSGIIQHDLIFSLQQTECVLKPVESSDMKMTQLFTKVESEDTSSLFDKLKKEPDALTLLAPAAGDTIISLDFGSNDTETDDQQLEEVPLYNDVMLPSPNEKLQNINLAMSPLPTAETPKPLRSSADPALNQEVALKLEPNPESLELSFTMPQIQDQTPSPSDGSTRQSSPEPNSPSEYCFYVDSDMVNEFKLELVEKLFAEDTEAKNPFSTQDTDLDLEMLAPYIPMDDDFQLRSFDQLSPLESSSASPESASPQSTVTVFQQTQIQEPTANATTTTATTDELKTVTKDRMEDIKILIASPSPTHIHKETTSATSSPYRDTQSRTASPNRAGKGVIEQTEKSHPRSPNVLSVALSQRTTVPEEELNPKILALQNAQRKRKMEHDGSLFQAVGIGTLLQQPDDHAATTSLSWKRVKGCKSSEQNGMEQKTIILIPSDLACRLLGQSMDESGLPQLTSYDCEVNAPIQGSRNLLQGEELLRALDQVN
Heat shock factor protein 1 (Homo sapiens), sequence (Q00613 whole entry, looked up): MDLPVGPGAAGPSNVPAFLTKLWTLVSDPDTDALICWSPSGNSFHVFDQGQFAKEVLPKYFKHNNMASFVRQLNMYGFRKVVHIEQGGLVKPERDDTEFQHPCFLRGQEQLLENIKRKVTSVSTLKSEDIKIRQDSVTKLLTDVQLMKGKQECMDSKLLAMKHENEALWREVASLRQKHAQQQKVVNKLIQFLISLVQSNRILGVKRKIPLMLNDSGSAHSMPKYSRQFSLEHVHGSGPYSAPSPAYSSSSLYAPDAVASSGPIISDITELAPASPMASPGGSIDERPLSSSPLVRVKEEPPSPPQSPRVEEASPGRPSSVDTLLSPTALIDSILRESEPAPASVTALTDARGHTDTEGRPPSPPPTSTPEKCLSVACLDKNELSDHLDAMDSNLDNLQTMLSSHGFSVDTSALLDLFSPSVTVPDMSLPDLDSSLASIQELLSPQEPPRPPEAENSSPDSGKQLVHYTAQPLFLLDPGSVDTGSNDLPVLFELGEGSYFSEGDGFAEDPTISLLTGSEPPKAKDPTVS
Bile acid receptor (Homo sapiens), sequence (Q96RI1 whole entry, looked up, the tested form may be a part): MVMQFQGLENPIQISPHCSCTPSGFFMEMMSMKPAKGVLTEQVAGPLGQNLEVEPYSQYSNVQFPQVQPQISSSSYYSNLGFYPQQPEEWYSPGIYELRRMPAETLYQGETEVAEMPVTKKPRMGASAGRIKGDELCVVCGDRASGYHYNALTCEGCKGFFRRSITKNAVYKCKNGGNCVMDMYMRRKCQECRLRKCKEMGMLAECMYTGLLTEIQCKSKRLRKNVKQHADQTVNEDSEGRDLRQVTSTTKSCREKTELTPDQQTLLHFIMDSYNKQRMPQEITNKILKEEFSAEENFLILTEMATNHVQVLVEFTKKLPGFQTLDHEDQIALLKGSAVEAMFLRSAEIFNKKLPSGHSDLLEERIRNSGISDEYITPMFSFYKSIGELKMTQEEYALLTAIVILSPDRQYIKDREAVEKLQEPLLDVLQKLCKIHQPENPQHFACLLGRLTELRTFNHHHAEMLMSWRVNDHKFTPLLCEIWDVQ
Paired box protein Pax-6 (Homo sapiens), sequence (P26367 whole entry, looked up): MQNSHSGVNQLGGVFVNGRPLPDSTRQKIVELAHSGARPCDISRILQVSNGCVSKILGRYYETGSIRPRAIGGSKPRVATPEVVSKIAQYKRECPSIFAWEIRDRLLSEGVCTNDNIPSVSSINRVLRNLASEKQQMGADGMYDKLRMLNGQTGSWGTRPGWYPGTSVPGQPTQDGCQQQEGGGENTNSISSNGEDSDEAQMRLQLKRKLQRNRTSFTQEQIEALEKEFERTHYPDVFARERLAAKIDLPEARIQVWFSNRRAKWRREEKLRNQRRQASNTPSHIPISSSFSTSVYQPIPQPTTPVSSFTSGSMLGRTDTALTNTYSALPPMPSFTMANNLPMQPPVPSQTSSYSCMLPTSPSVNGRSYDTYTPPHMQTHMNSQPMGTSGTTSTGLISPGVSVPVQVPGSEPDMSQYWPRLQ
Hepatocyte nuclear factor 6 (Homo sapiens), sequence (Q9UBC0 whole entry, looked up): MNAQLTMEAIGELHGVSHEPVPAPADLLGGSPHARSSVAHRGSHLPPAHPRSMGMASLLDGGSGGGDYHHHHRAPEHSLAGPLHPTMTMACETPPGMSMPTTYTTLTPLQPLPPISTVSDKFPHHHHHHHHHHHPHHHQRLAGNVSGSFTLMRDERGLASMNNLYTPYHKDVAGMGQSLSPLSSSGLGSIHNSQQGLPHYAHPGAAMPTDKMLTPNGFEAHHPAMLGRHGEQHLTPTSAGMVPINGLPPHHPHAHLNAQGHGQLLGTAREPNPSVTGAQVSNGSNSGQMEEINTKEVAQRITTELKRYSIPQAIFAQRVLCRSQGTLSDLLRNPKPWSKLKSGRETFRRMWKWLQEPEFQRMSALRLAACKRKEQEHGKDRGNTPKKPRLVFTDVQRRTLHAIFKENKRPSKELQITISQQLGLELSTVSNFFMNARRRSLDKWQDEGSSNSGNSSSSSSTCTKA

`CN1CCN(Cc2cc(-c3ccc4[nH]c(=O)oc4c3)co2)[C@@H](c2ccc(F)cc2)C1`: the outcome in assay [1], in [2], in assay [3], in assay [5], in assay [6] and in [9] was inactive. Moreover, the result in assay [12], in assay [13] and in assay [15] was inactive. Also, the AC50 in assay [4] is 18 µM (active); in assay [7], 6.55 µM (active); in assay [8] it was 48.6 µM (active); in assay [10] it was 47.4 µM (active); in [11] it was 8.51 µM (active); in assay [14] it was 33 µM (active). Also, the AC50 in [16] is 33 µM (active).
In the case of `NS(=O)(=O)c1cc2c(cc1Cl)NCNS2(=O)=O`, the result in [1], in assay [3], in assay [4], in assay [5], in assay [6] and in [17] was inactive. Further, the compound was classed as inactive in assay [8], in [10], in [18], in assay [12], in [13] and in assay [14]. Also, the outcome in assay [15] and in assay [16] was inactive. The AC50 in assay [2] is 3.7 µM (active).
On to `CCCCc1ccc2c(n1)[C@@H](c1ccc(OC)cc1C[C@H](C)C(=O)O)[C@H](C(=O)O)[C@H]2c1ccc2c(c1)OCO2`, for which the result in assay [1], in [2], in assay [3], in assay [4], in [5] and in assay [6] was inactive. Moreover, the compound was classed as inactive in [7], in assay [19], in assay [17], in assay [8], in assay [9] and in assay [10]. The compound was classed as inactive in [11], in [18], in assay [12], in [13], in assay [14] and in assay [15]. For the same compound, the compound was classed as inactive in assay [16].
With `CCCCCCCCCCCC(=O)OC`, the result in assay [1], in assay [2], in assay [3], in [4], in [5] and in assay [6] was inactive. The result in assay [7], in [17], in assay [8], in assay [9], in assay [10] and in assay [11] was inactive. For the same compound, the result in assay [20], in [18], in assay [12], in assay [13], in assay [15] and in assay [16] was inactive. Also, in assay [14], the AC50 is 59.6 µM (active).
